In PubChem BioAssay AID382 (SGCOxCompounds, 2006):
Active and inactive are the calls of the source. The rule behind the calls is not given here.

The molecules below were run against Dual specificity protein kinase CLK1 (Homo sapiens) (UniProt P49759) (assay: CLK1 binders by thermal stabilization, biophysical, recombinant human kinase, DSF (AID 382)). Details: at 10 µM, protein 1.7 µM, buffer 10 mM HEPES, pH 7.5, NaCl 150 mM, with 50 µM L-Arg/L-Glu (1:1), active compounds read high.
Chain of Dual specificity protein kinase CLK1 (Homo sapiens) (P49759 whole entry, looked up): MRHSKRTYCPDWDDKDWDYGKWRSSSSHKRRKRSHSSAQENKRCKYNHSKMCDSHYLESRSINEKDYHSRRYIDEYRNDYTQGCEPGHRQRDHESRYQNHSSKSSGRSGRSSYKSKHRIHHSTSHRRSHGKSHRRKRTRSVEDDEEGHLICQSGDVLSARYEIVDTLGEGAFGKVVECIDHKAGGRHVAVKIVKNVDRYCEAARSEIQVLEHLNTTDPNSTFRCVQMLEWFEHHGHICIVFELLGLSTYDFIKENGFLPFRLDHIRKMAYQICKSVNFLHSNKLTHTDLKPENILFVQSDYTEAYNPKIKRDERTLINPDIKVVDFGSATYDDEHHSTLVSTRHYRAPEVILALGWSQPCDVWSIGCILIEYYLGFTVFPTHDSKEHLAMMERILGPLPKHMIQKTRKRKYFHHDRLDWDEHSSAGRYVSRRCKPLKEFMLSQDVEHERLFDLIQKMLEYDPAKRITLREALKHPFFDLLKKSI

Tm shift, active:
COc1ccc(Nc2nc(N)c(C(=O)c3ccc(OC)cc3)s2)cc1 4.5 Celsius, Nc1nc(Nc2ccccc2)sc1C(=O)c1ccc(F)cc1 3.2 Celsius, COc1ccc(Nc2nc(N)c(C(=O)c3ccc(Cl)cc3)s2)cc1 4.4 Celsius, Nc1nc(Nc2ccc(F)cc2)sc1C(=O)c1ccccc1 3.3 Celsius

Same assay, conditions: at 10 µM, protein 2 µM, buffer 10 mM HEPES, NaCl 150 mM, active compounds read high

Tm shift, active:
COc1cc(/C=C/C(=O)CC(=O)/C=C/c2ccc(O)c(OC)c2)ccc1O 9.16 Celsius, O=c1cc(-c2ccccc2)oc2cc(O)c(O)c(O)c12 4.05 Celsius, Cc1c(O)cc(O)c2c1OC(c1ccc(O)c(O)c1)C(=O)C2=O (stereo unspecified) 4.98 Celsius, O=c1c(-c2ccc(O)cc2)coc2cc(O)cc(O)c12 3.77 Celsius, O=c1cc(-c2ccc(O)c(O)c2)oc2cc(O)cc(O)c12 5.77 Celsius, O=C1C(=O)C(c2cccc(O)c2)Oc2ccccc21 (stereo unspecified) 3.88 Celsius, O=c1c(O)c(-c2ccc(O)cc2)oc2cc(O)cc(O)c12 5.97 Celsius, O=C1C(=O)C(c2cc(O)c(O)c(O)c2)Oc2cc(O)cc(O)c21 (stereo unspecified) 6.4 Celsius, O=Nc1c(-c2c(O)[nH]c3ccc(I)cc23)[nH]c2ccccc12 5.14 Celsius, Brc1c(Br)c(Br)c2n[nH]nc2c1Br 3.97 Celsius

Same assay, conditions: at 10 µM, protein 2 µM, buffer 10 mM HEPES, pH 7.5, NaCl 150 mM, with 50 µM L-Arg/L-Glu (1:1), active compounds read high

Tm shift, active:
COc1cccc(-c2cnn3ccc(Nc4cccc(Cl)c4)nc23)c1 6 Celsius, COC(=O)c1ccc(-c2cnc3ccc(NC4CCOCC4)nn23)cc1 4.3 Celsius, CCC(CO)Nc1ccc2ncc(-c3ccc(CO)cc3)n2n1 (stereo unspecified) 5.3 Celsius, COCCNc1ccc2ncc(-c3cccc(C(C)=O)c3)n2n1 5.1 Celsius, Oc1cccc(-c2cnc3ccc(NC4CCOCC4)nn23)c1 5.1 Celsius, N#CCCc1ccc2c(c1)-c1[nH]c3ccc(-n4oo4)cc3c1CC(=O)N2 3.1 Celsius, CC(=O)Nc1cccc(-c2cnc3ccc(N[C@H](CO)C(C)C)nn23)c1 7.4 Celsius, CC(C)[C@@H](CO)Nc1ccc2ncc(-c3cccc(F)c3)n2n1 3.9 Celsius, COCCNc1ccc2ncc(-c3cccc(Cl)c3)n2n1 3.6 Celsius, CCC(CO)Nc1ccc2ncc(-c3cccc(OC(F)(F)F)c3)n2n1 (stereo unspecified) 5.3 Celsius, O=C1NC(=O)C(c2cn(CCCn3ccnc3)c3ccccc23)=C1Nc1ccccc1 5.8 Celsius, CC(C)[C@@H](CO)Nc1ccc2ncc(-c3cccc(Cl)c3)n2n1 3.9 Celsius, COc1cncc(-c2cnc3ccc(NC4CCOCC4)nn23)c1 3.2 Celsius, Nc1ccc(-c2cnc3ccc(NC4CCOCC4)nn23)cc1 4.8 Celsius, Clc1ccc(-c2cnc3ccc(NC4CCOCC4)nn23)cc1 5.7 Celsius, Fc1cccc(-c2cnc3ccc(NC4CCOCC4)nn23)c1 4.5 Celsius, O=C1NCc2c1c1c3ccccc3[nH]c1c1[nH]c3ccccc3c21 3.1 Celsius
